# Lassa entry inh – Lassa virus entry inhibition; Lassa virus pseudotype entry inhibition, cell reporter; Potency, µM (titrated, usually from 37.9 µM), usual class: inhibitors; 300,000 tested, 1.2% active; calls by dose curve; tested in HEK293 cells; further: nearly all actives have a fitted effect of over 50% in size
# FMDV antiviral – antivirals against foot and mouth disease virus. FMDV antiviral cell-based qHTS. Potency, µM (doses to about 57.9 µM), most hits filed as inhibitors. 410,000 tested, 1.2% active; calls by dose curve; tested in HEK293T cells; further: read-out not given here; nearly all actives have a fitted effect of over 45% in size
# MARV entry inh – blocks Marburg virus binding to or entry into cells. 300,000 tested, 1.8% active. Potency, µM (series often up to 37.8 µM), hits mostly inhibitors. AID 540276. Marburg virus pseudotyped entry inhibition, cell reporter; calls by dose curve; tested in HEK293 cells
# HCV inhibitor – inhibitors of hepatitis C virus infection. Huh7.5.1 HCVcc-Cre infection, luciferase reporter, 44 h. Potency, µM (top dose mostly 41.8 µM), usual class: inhibitors. 340,000 tested, 3.4% active; active means well fitted inhibition curve with a large enough effect; inconclusive means small, poorly fitted or top-dose-only effect, or another doubt; inactive means no such curve, though single readings can be large or run the other way
#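 Seed cells (1,000/well) for 4 h; treat with compound and infect with HCVcc-Cre, moi about 0.5. Incubate 44 h, then detect luciferase activity.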
# HCMV inh – blocks human cytomegalovirus replication; HFF cells, HCMV-luciferase reporter, 72 h; active compounds read low; activity change, negative = inhibition, % at 57.5 µM; 410,000 tested, 4.5% active; AID 1259415; in the data active means activity change below about -60%; inconclusive means no clear call, values can overlap the other calls; inactive means above about -39%
#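 After 16 h attachment at 37C, HFF cells received test compound and HCMV-luciferase (1 PFU/cell); reporter luminescence read 72 h later, data normalized against buffer-only and known inhibitor Salinomycin.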
# A number is an active result; i = inactive; ? = inconclusive; nt = not tested or not shown. Hits are enriched below; roughly 7.9% of the tested compounds scored in any of these assays.
SMILES,Lassa entry inh,FMDV antiviral,MARV entry inh,HCV inhibitor,HCMV inh
CCC1CN(CC(=O)NC(c2ccccn2)C(F)(F)F)Cc2cc(OC)ccc2O1 (stereo not given),nt,i,nt,nt,nt
Cc1cc(C)cc(NS(=O)(=O)c2cnc(Cl)c(Cl)c2)c1,i,i,i,11.2µM,i
COc1ccc(-n2nc3c(c2NC(=O)CCl)CSC3)cc1,?,31.6µM,?,i,i
Cc1cc(O)c(C)c(O)c1/C=N/NC(=O)c1cccnc1,?,i,10µM,12.6µM,-96.5
Fc1cccc(NC(=S)NNc2c3ccccc3nc3ccccc23)c1,?,?,i,4.47µM,i
O=c1cc(CSc2ccc(Cl)cc2)nc(-c2ccccn2)[nH]1,nt,?,nt,?,-61.1
NNc1nc(-c2ccccc2)cc(-c2ccccc2)n1,nt,i,nt,12.6µM,i
CCc1cnc2c(c1SCC(=O)Nc1cc(Cl)ccc1OC)c(=O)n(C)c(=O)n2C,i,i,nt,nt,i
Clc1ccc(-n2ncc3c(NCCN4CCOCC4)ncnc32)cc1,?,?,i,?,?
COc1cc(/C=C2\N=C(c3ccccc3)NNC2=O)cc(OC)c1OC,?,i,?,i,-81.1
COc1ccc2cc(CNCc3ccccc3Cl)c(N3CCCC(CO)C3)nc2c1 (stereo not given),nt,i,nt,nt,nt
COc1ccc(-c2cn3c(n2)sc2cc(C(=O)Nc4cc(Cl)ccc4C)ccc23)cc1,i,i,nt,nt,nt
CN1CCC(NC(=O)c2cc(-c3cccc(Br)c3)nc3ccccc23)CC1,?,i,10µM,11.2µM,i
Cc1cc(C)c(NS(=O)(=O)c2ccccc2)c(C)c1,i,i,i,?,i
C=CCn1c(CCNC(=O)c2ccc(Cl)c(Cl)c2)nnc1SCCOc1ccc(OC)cc1,i,28.2µM,?,10µM,i
Cc1nc(CSc2ccccc2)cc(=O)[nH]1,i,i,?,i,i
CC(=O)Nc1ccc(NC(=O)c2cccc(S(=O)(=O)N(C)C3CCCCC3)c2)cc1,nt,i,nt,?,i
COC(=O)c1ccccc1NC(=O)c1nn(C)c2c1COc1ccccc1-2,i,i,i,nt,i
COc1ccc(NC(C)C(=O)N/N=C/c2c(O)ccc3ccccc23)cc1 (stereo not given),?,i,?,i,i
Cc1ccc2c(c1)-c1cc(C)nn1C(c1ccc3c(c1)OCO3)N2 (stereo not given),i,i,i,14.1µM,i
COC(=O)c1ccc(CSc2nnc(-c3c[nH]c4ccccc34)n2-c2ccccc2)cc1,?,i,?,22.4µM,i
Cc1nn(-c2ccccc2)nc1C(=O)Nc1ccc2c(c1)OCCO2,i,i,?,?,i
CCc1ccc(NC(=O)c2ccc(F)c(S(=O)(=O)NCC3COc4ccccc4O3)c2)cc1 (stereo not given),16µM,i,12µM,?,-91
Cn1ccc2c(OCC(=O)Nc3cc(C(F)(F)F)ccc3Cl)cccc2c1=O,i,?,nt,nt,i
Cc1ccc2c(=O)cc(C(=O)Nc3ccc(S(=O)(=O)N(C)Cc4ccccc4)cc3)oc2c1,i,i,i,nt,i
SMILES,Lassa entry inh,FMDV antiviral,MARV entry inh,HCV inhibitor,HCMV inh
COc1cc(C(=O)N(C)CCOc2ccccc2)ccc1OCC(=O)Nc1cccc(C(F)(F)F)c1,i,?,?,2.82µM,-69.4
O=C(NC1CCCc2ccccc21)c1cn2ccccc2n1 (stereo not given),i,i,i,?,i
COCCN1C(=O)COCc2cc(-c3ccc(N(C)C)cc3)ccc21,nt,nt,nt,nt,i
O=C(COc1ccc(Cl)cc1Cl)Nc1ccccc1F,7.08µM,i,i,i,i
CN1CCN(NC(=O)c2cc(-c3ccc(Br)s3)nc3ccccc23)CC1,?,i,?,10µM,i
O=C(O)CCC(=O)NNC(=O)CCCOc1ccc(Cl)cc1Cl,i,i,i,i,?
N#Cc1ccc(Nc2nc(-c3ccc(O)cc3O)cs2)cc1C(F)(F)F,nt,35.5µM,nt,11.2µM,nt
CSc1cc(/C=N/O)c(SC)s1,i,i,?,10µM,i
NC(Cc1ccc(O)c(O)c1)C(=O)O (stereo not given),nt,i,nt,nt,nt
O=C(C[C@H]1CC[C@@H]2[C@H](COC[C@@H](O)CN2C(=O)C2CC2)O1)NCc1ccccc1Cl,nt,i,nt,nt,i
Cc1cc2oc(=O)sc2cc1NS(=O)(=O)c1ccccc1,11.2µM,i,i,i,i
O=C(c1c[nH]c2ccccc12)C(O)C(c1ccccc1)N1CCOCC1 (stereo not given),i,i,i,i,i
COc1ccccc1Nc1cc(C)nc2nc(-c3ccccc3)nn12,i,i,nt,nt,-86.2
COc1ccccc1-c1ccnc(-n2ncc(C(=O)N3CCN(C(C)C)CC3)c2-c2ccco2)n1,nt,i,nt,nt,nt
CCN(CC)C(=O)Cn1cc(SCC(=O)Nc2cccc(F)c2)c2ccccc21,i,i,nt,nt,i
CSc1sc(C)cc1C=O,i,i,i,i,i
CCN(CC)CCNC(=O)c1cc2cc(Br)ccc2s1,i,i,?,12.6µM,i
CCc1cnc2c(c1SCC(=O)c1ccc(OC)cc1)c(=O)n(C)c(=O)n2C,?,28.2µM,nt,nt,i
COc1ccc(/C=C2\C(=O)ON=C2c2ccccc2)cc1OC,nt,?,nt,i,i
COc1ccc(C(=O)SC2=NCCS2)cc1OC,i,?,i,i,i
O=C(O)c1ccc(N/N=C/c2ccc(F)c(F)c2)cc1,6.31µM,14.1µM,7.08µM,i,i
CC(C)c1ccc(N=Nc2c(O)[nH]c(=O)[nH]c2=O)cc1,nt,i,nt,i,i
Cc1cccn2c(CNC3CCCc4ccccc43)c(C(=O)N3CCCCC3)nc12 (stereo not given),?,i,10µM,i,i
C/C(=C\C(=O)c1ccccc1)Nc1ccc2c(c1)OCO2,i,i,i,3.16µM,i
Cc1c(/C=N/NC(=O)c2cccnc2)c2ccccc2n1Cc1ccccc1,?,14.1µM,i,11.2µM,-62.4
SMILES,Lassa entry inh,FMDV antiviral,MARV entry inh,HCV inhibitor,HCMV inh
CCOC(=O)Nc1ccc2c(c1)C(=NO)c1ccccc1-2,i,i,i,?,i
Cc1ccccc1-c1cc2nccc(-c3cc(Cl)ccc3O)n2n1,i,i,i,nt,i
CCOC(=O)c1c(N)n(-c2ccc(Cl)c(Cl)c2)c2nc3ccccc3nc12,i,i,i,nt,?
Cc1cccc(NC(=S)/N=C(\N)Nc2nc(C)c3ccc(C)cc3n2)c1,?,i,11µM,2µM,i
Cc1cccc(C(=O)Nc2cccc(C(=O)NC3CCCC3)c2)c1,nt,i,nt,?,i
CCOc1ccc(C2C(C(=O)Nc3ccc(C)cc3C)=C(C)Nc3c(C(=O)Nc4ccc(C)cc4)cnn32)cc1OC (stereo not given),i,i,nt,nt,i
CCCCOc1ccc(C(=O)N2CCCC2)cc1,?,i,?,i,i
Cc1ccc(-c2ccc(/C=N/NC(N)=S)o2)cc1,?,i,?,11.2µM,i
N#C/C(=C\c1c[nH]c2ccc(Br)cc12)c1ccccn1,?,i,12.6µM,11.2µM,nt

# Screens deposited in PubChem BioAssay by National Center for Advancing Translational Sciences (NCATS).
